# Assay outcomes deposited in PubChem BioAssay by National Center for Advancing Translational Sciences (NCATS).
# Shiga inhibitor = Shiga toxin inhibition | Vero cells, Shiga toxin protein synthesis inhibition reporter | inhibition, % at 38.7 µM | 9.2% of 290,000 active; in the data active means inhibition mostly above about 28%, no sharp cut-off; inactive means mostly below about 43%
# Marburg entry inh = inhibitors of Marburg virus binding or cell entry; AID 540276; 1.8% of 300,000 active; Marburg virus pseudotyped entry inhibition, cell reporter; Potency, µM (doses to about 37.8 µM), hits mostly inhibitors; calls by dose curve; tested in HEK293 cells
# FMDV inh = antivirals against foot and mouth disease virus; AID 1159524; 1.2% of 410,000 active; FMDV antiviral cell-based qHTS; Potency, µM (titrated, usually from 57.9 µM), most hits filed as inhibitors; calls by dose curve; tested in HEK293T cells; further: read-out not given here; nearly all actives have a fitted effect of over 45% in size
# Lassa entry inh = blocks Lassa virus binding to or entry into cells; Potency, µM (top dose mostly 37.9 µM), actives largely listed as inhibitors; 1.2% of 300,000 active; Lassa virus pseudotype entry inhibition, cell reporter; calls by dose curve; tested in HEK293 cells; further: nearly all actives have a fitted effect of over 50% in size
# HCV inhibitor = blocks hepatitis C virus; AID 651820; Huh7.5.1 HCVcc-Cre infection, luciferase reporter, 44 h; 3.4% of 340,000 active; Potency, µM (doses to about 41.8 µM), actives largely listed as inhibitors; active means well fitted inhibition curve with a large enough effect; inconclusive means small, poorly fitted or top-dose-only effect, or another doubt; inactive means no such curve, though single readings can be large or run the other way
#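 HCVcc-Cre virus at an moi near 0.5 was added right after compound to cells cultured 4 h from seeding (1,000 cells/well). Luciferase activity was determined 44 h later, 15 min after substrate addition at RT.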
# Cycloheximide cs = affects cycloheximide protein synthesis inhibition readout, counter-screen | cell reporter, cycloheximide protein synthesis inhibition counterscreen | AID 2314 | max response, % | 12% of 300,000 active; in the data active means max response mostly above about 13%, no sharp cut-off; inactive means mostly below about 14%; further: read at 38.3 µM for the half of the compounds with a filed dose
# Hits are given with their value; n = inactive; u = inconclusive; x = not tested or not shown; + = active, no number; [ ] = another dose, or the depositor's remark. Hits are enriched below; roughly 13% of the tested compounds scored in any of these assays.
SMILES,Shiga inhibitor,Marburg entry inh,FMDV inh,Lassa entry inh,HCV inhibitor,Cycloheximide cs
O=C(Nc1cc(Br)ccc1O)C1CC(c2c(F)cccc2Cl)=NO1 (centres undefined),n,x,n,x,n,n
CCOC(=O)c1nn(-c2ccc(C)cc2)cc1C(=O)c1ccccc1,113.1,u,n,n,u,68.4
CCNC(=O)COC(=O)c1cc(C)n(-c2ccccc2)c1C,62,n,n,n,n,41
CC[C@@]12C(=O)N(c3ccccc3)C(=O)N1[C@H](c1cccc(C)c1)[C@@H]1C(=O)N(Cc3ccccc3)C(=O)[C@@H]12,n,x,n,x,n,n
O=C(Nc1ccc2c(c1)OCCO2)C(CCc1ccccc1)N1CCN(C/C=C/c2ccccc2)CC1 (centres undefined),x,x,n,x,x,x
CCOC(=O)N1CCN(C(=O)CNC(=O)c2ccccc2F)CC1,x,u,n,n,n,x
N#CCSc1nc2ccccc2c2nc3ccccc3n12,+,u,u,n,u,n
O=S(=O)(c1ccc(C2CCCCC2)cc1)N1CCN(c2ncccn2)CC1,n,n,x,n,n,n
Clc1ccc(N2N=C(c3cccs3)CC2c2ccco2)cc1 (centres undefined),n,n,n,n,n,37
Cc1cc(C(=O)CCl)c(C)n1-c1cccc(S(=O)(=O)N2CCOCC2)c1,n,u,25µM,n,u,n
NS(=O)(=O)c1ccc(NC(=O)CSc2nnc(NC3CC3)s2)cc1,x,n,n,n,n,x
NC(=O)c1cccc(CS(=O)(=O)c2ccc(Cl)cc2)c1,n,x,n,x,n,n
c1ccc(N2CCN(c3nc4ccccc4n4nnnc34)CC2)cc1,28,n,n,n,n,38
O=C(NCc1ccccn1)c1ccccc1Cl,n,n,n,n,n,n
C=C(C)C(=O)Nc1nnc(-c2ccccc2C)s1,n,n,n,n,n,34
O=C(Nc1ccncc1)Nc1cccc(F)c1,n,n,n,n,n,29.3
Cc1ccc(CNC(=O)CCCCn2c(=O)c3ccccc3n(Cc3ccc(Cl)cc3)c2=O)cc1,x,n,n,n,x,x
CCc1cccc(CC)c1NC(=O)CCCSc1nc2ccccc2s1,n,n,u,n,n,n
Cc1ccc(NC(=O)Nc2ccc(C(=O)N3CCOCC3)cc2)cc1,n,n,n,n,n,n
O=C(O)c1sc(Nc2ccccc2)nc1-c1ccccc1,x,n,n,n,x,x
O=C(NCCc1cn2ccccc2n1)c1ccccc1F,n,n,n,n,n,n
Cc1ccc2nc(SCCC#N)nc(C)c2c1,n,u,n,n,10µM,n
COc1ccc(C(=O)c2ccc3oc(-c4ccc(OC)cc4)c(-c4ccc(O)cc4)c3c2)cc1,x,x,n,x,8.9µM,x
COc1ccc(C(=O)Nc2nnc(S(=O)(=O)N(CC(C)C)c3ccccc3)s2)cc1,x,x,n,u,x,x
Oc1ccccc1-c1cncn1Cc1ccccc1,n,n,n,n,u,n
SMILES,Shiga inhibitor,Marburg entry inh,FMDV inh,Lassa entry inh,HCV inhibitor,Cycloheximide cs
CCc1cc2c(SCC(=O)c3ccc(Cl)s3)ncnc2s1,n,n,n,n,n,n
COc1ccc(OC)c(-c2csc(NC(=O)COC(=O)C3CCC3)n2)c1,x,x,n,x,u,x
CC(C)(C)C(=O)/C=C(\N)c1ccccn1,n,u,n,n,n,12.0
CCOc1ccc2cc(C(=O)c3ccccc3)c(=O)oc2c1,+,u,n,u,n,33
CCCCN(C)CCNC(=O)c1ccc(Cn2c(=S)[nH]c3ccc(Br)cc3c2=O)cc1,n,u,n,n,11µM,n
Cc1cccc2c1-c1sc(C(=O)NCCc3ccc(Cl)cc3)cc1CO2,x,n,n,x,x,x
O=C(/C=C/c1ccccc1)c1ccc2ccccc2c1,x,u,n,u,n,x
CC(=O)Nc1ccc(NC(=O)C(C)OC(=O)CNC(=O)c2ccc(-c3ccccc3)cc2)cc1 (centres undefined),x,n,n,n,n,x
Cc1cnc(C(=O)Nc2nnc(C)s2)cn1,n,n,n,n,n,n
Oc1ccccc1CN1CCCN(Cc2ccccc2O)C1,n,1.5µM,n,7.3µM,8.9µM,n
CCOc1ccc2nc(NC(=O)c3cnc(C)cn3)sc2c1,n,n,n,n,n,18
Cc1ccc2nc(-c3ccc(NC(=O)CSc4ccccc4)cc3)[nH]c2c1,+,u,x,u,11.2µM,33.4
FC(F)(F)c1cccc(CN2CCSCC2)c1,n,u,n,u,n,n
Cn1nc(C(F)(F)F)c(C#N)c1N1CCN(c2ccc(F)cc2)CC1,n,n,u,n,u,n
O=C(Nc1ccc(Cl)cc1)OCc1cn(-c2ccccc2)nn1,n,n,n,n,n,30.2
Cc1cccc(/C=N/n2c(C3CCCCC3)n[nH]c2=S)c1,n,x,n,x,n,n
N#Cc1ccc(C(=O)Nc2cc(-c3ccccc3)nn2-c2ccccc2)cc1,x,x,n,x,10µM,x
CC(C)(C)c1csc(NC(=O)c2ccc(Br)o2)n1,99,x,n,x,u,47
Cc1cc(C)c(NC(=O)Nc2ccccc2)c(Cl)c1,n,u,n,n,n,n
Cc1cn([C@H]2C[C@H](O)[C@@H](CCC(=O)NCCCc3ccccc3)O2)c(=O)[nH]c1=O,x,x,n,x,x,x
CCCCN(C(=O)CSc1nnc(-c2ccc(Cl)cc2)o1)c1c(N)n(CC(C)C)c(=O)[nH]c1=O,x,n,n,u,n,x
Cc1ccc2nc3c(cc(C(=O)NCc4ccco4)c(=N)n3Cc3ccco3)c(=O)n2c1,n,u,n,n,4.5µM,n
COC(=O)c1sc(NC(=O)c2ccc(C)o2)nc1C,147,u,n,n,n,47
COc1ccc(OCCN2CCN(C(=O)c3ccc(OC)c(OC)c3)CC2)cc1,n,u,u,u,8.91µM,n
COc1cc(-c2cnc3c(NC=O)cc(-c4cccnc4)cn23)cc(OC)c1OC,x,x,n,x,x,x
SMILES,Shiga inhibitor,Marburg entry inh,FMDV inh,Lassa entry inh,HCV inhibitor,Cycloheximide cs
O=C(CCC(=O)Nc1nnc(C2CCCCC2)s1)NCc1cccs1,n,n,n,n,n,n
CC(C)c1ccc(C(=O)NNC(=O)C2CC=CCC2C(=O)O)cc1 (centres undefined),64,u,n,n,n,28
Cc1cc(N2CCOCC2)nc2ccccc12,48.9,n,n,n,u,14.8
Cc1c(/C=N\NC(=O)c2ccc(F)cc2)cnn1C,27,u,n,n,n,n
CC(C)c1ccc(CNc2ccc(N3CCOCC3)cc2)cc1,n,n,n,u,u,n
CCCCc1ccc(Nc2ncccc2C#N)cc1,122,n,n,u,n,58
O=C(CSc1nc2ccsc2c(=O)n1Cc1ccccc1)NCc1ccco1,+,n,n,n,8.9µM,47
O=c1c(Cl)c(NS(=O)(=O)c2ccccc2)cnn1-c1ccccc1,n,x,n,x,n,n
COC(=O)c1cc(Br)c(=O)n(CC(C)C)c1,n,n,n,n,n,n
